Experimental findings from PubChem BioAssay (NCI) are described below.

Molecules are shown by their SMILES. The panel holds about 79,000 compounds, 15% with a hit somewhere; the sample as a whole holds those more often. Values without a mark were called inactive. Active and inactive are the calls of the source. Cut-off read from the data, not from the text of the source: active = growth inhibition above about 70%; inactive = the rest.

The nature of the test: NCI Yeast Anticancer Drug Screen. Data for the mec2-1 strain (AID 157). Conditions: S. cerevisiae mec2-1 strain, stronger effect = higher value. Here is the method:
Growth inhibition of yeast strains with defined genetic alterations is measured as a screen for potential anti-cancer activity. Selected strains with alterations in DNA damage repair or cell cycle control were exposed to compounds and growth inhibition was measured relative to vehicle treated controls. The strain used in this assay is mec2-1

The mark [1] stands for this setting: at 5.0 µM (retest, dose inferred, filed as 0.5).
[2] abbreviates: at 50.0 µM (retest, dose inferred, filed as 5.0).

For `CCN(CC)CCN1C(=O)c2c(c3c4cccc(Cl)c4n(C4OC(CO)C(OC)C(O)C4O)c3c3[nH]c4c(Cl)cccc4c23)C1=O` (configuration not stated), the growth inhibition is, setting by setting: under setting [1], 56%; under setting [2], 98% (active); (at 50.0 µM) 87.3% (active).

Regarding `Cn1c2c(c3ccccc31)CCN1C[C@@H]3CCCC[C@H]3C[C@@H]21`, the growth inhibition under setting [1] is 0%, the growth inhibition under setting [2] was 2% and the growth inhibition (at 50.0 µM) was 8.8%.

On to `CCc1ccc(-c2ccccc2)cc1`, for which the growth inhibition under setting [1] is -1%, the growth inhibition under setting [2] was 6% and the growth inhibition (at 50.0 µM) is -2.95%.

Consider `Cc1cc(N(CCOS(C)(=O)=O)CCOS(C)(=O)=O)ccc1C=Nc1ccc(-c2csc(-c3ccc(Cl)cc3)n2)cc1`, for which the growth inhibition by setting is: under setting [1], 17%; under setting [2], 96% (active); (at 50.0 µM) 97% (active).

As to `Nc1nc(N)c2cc(S(=O)c3ccc4ccccc4c3)ccc2n1` (configuration not stated), the growth inhibition is, setting by setting: under setting [1], 29%; under setting [2], 64%; (at 50.0 µM) 79.2% (active).

Turning to `COC1C=COC2(C)Oc3c(C)c(O)c4c(O)c(c(C5SCCS5)c(O)c4c3C2=O)NC(=O)C(C)=C/C=C\C(C)C2OC(C)(C)OC(C2C)C(C)C(OC(C)=O)C1C` (configuration not stated), the growth inhibition was 8% under setting [1], 93% (active) under setting [2] and 93.6% (active) (at 50.0 µM).

Regarding `O=[N+]([O-])c1cc(Cl)c(Cl)cc1NS(=O)(=O)c1ccccc1`, the growth inhibition is, setting by setting: under setting [1], -8%; under setting [2], 51%; (at 50.0 µM) 49.5%.

Turning to `COc1cccc2c1C(=O)c1c(O)c(COC3CC(N)C(O)C(C)O3)cc(O)c1C2=O` (configuration not stated), the growth inhibition under setting [1] was 14%, the growth inhibition under setting [2] is 96% (active) and the growth inhibition (at 50.0 µM) is 73% (active).

As for `CSc1nc(NN)cc(-c2ccccc2)n1`, the growth inhibition is, setting by setting: under setting [1], 24%; under setting [2], 19%; (at 50.0 µM) 50.3%.

As for `CC1=NC(C)=C(/C(C)=N/NC(=O)c2ccccc2O)C(C)/C1=C(/C)NNC(=O)c1ccccc1O` (configuration not stated), the growth inhibition was 12% under setting [1], 12% under setting [2] and 75% (active) (at 50.0 µM).

Regarding `CCOc1ncc(Cl)c(OCC)n1`, the growth inhibition is, setting by setting: under setting [1], -4%; under setting [2], -2%; (at 50.0 µM) 35.9%.

For `CC(C)C(OC(=O)c1ccc(NCc2cc(O)ccc2O)cc1)C(C)C`, the growth inhibition is 23% under setting [1], 99% (active) under setting [2] and 92% (active) (at 50.0 µM).

Consider `CC(C)(C)C(=O)/C=C/c1ccc2ccccc2n1`, for which the growth inhibition is -48% under setting [1], -51% under setting [2] and 51.1% (at 50.0 µM).

In the case of `Cn1cc(NC(=O)Nc2cc(C(=O)Nc3cc(C(=O)Nc4ccc5cc(S(=O)(=O)O)cc(S(=O)(=O)O)c5c4)n(C)c3)n(C)c2)cc1C(=O)Nc1cc(C(=O)Nc2ccc3cc(S(=O)(=O)O)cc(S(=O)(=O)O)c3c2)n(C)c1`, the growth inhibition is 36% under setting [1], 99% (active) under setting [2] and 93.7% (active) (at 50.0 µM).
